Compound activity from PubChem BioAssay.
In the library only some 1.1% were active in any assay of this set; here they are far more common.
Y pestis TopoI – inhibitors of Yersinia pestis topoisomerase I; Y. pestis Topo-I cleavage product accumulation, plate reader; activity, % at 10 µM; hit rate 0.064% among 360,000; AID 504884; in the data active = activity above about 50%, passing the limit was not always enough
Mtb BioA inh – blocks M. tuberculosis BioA enzyme activity; purified M. tuberculosis BioA enzyme, plate reader; inhibition, % at 9.99 µM; hit rate 0.096% among 360,000; in the data active = inhibition above about 40%
PrP UTR inh – inhibition of PrP 5' UTR reporter expression | inhibition, % (test concentration not listed) | hit rate 0.35% among 340,000 | cell-based PrP 5' UTR mRNA reporter, plate reader | AID 488862; in the data active = inhibition above about 52%; also: 0 = median of the neutral control wells
PfHsp40 yeast – restores yeast growth despite PfHsp40 toxicity; growth rescue, % at 12.5 µM; hit rate 0.68% among 340,000; AID 504582; S. cerevisiae expressing PfHsp40, growth rescue, ATP luminescence; in the data active = growth rescue above about 28%, passing the limit was not always enough;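 also: yeast W303a lacking pdr1 and pdr3 grown in galactose medium; growth measured after three days at 30 °C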
FadD28 binding – blocks FadD28 binding to the bisubstrate probe; fluorescence polarization; inhibition, % at 12.5 µM; hit rate 0.22% among 360,000; in the data active = inhibition above about 8.5%, passing the limit was not always enough
PrP UTR cherry – prion 5' UTR mRNA inhibition, cherry-pick retest; inhibition, % at 2.5 µM; hit rate 48% among 1,100; cell-based prion protein 5' UTR reporter, plate reader; shares compounds with PrP UTR inh; AID 504592; in the data active = inhibition above about 54%
The depositor's hits bear a star; ? = inconclusive; · = no result given; ! = not active in a repeat.

SMILES | Y pestis TopoI | Mtb BioA inh | PrP UTR inh | PfHsp40 yeast | FadD28 binding | others
CCN(CC)C(=O)c1ccc(NC(=O)c2cccc(C(F)(F)F)c2)cc1 | -9 | 0 | 78* | -1 | -2 | PrP UTR cherry=-12
CNc1c2cccc(C)c2nc2c(C(=O)NCCN(C)C)cccc12 | -50 | · | 96* | 1 | -1 | PrP UTR cherry=96*
COc1cc(C2C3=C(Nc4ncnn42)c2ccccc2CC3)cc(OC)c1OC (configuration not stated) | 20 | 13 | 62* | 0 | -1 | PrP UTR cherry=86*
Cc1nc2c(-c3ccc(Cl)cc3)cnn2c(N)c1-c1ccc(F)cc1 | -5 | 5 | 56* | 1 | -3 | PrP UTR cherry=5
Cc1ccccc1Nc1n[nH]c(=S)s1 | 1 | -2 | · | · | -1
C=CCCC1(CC(C)C)C(=O)NC(=S)NC1=O | 0 | · | 91* | -1 | -3 | PrP UTR cherry=-3
Cc1ccc(NC(=O)/C=C/c2ccco2)nc1 | 1 | · | 70* | 1 | -2 | PrP UTR cherry=84*
CCCC(=O)Nc1cccc(S(=O)(=O)N(C)c2ccccc2)c1 | 4 | 1 | -7 | -1 | -2
CCn1c(SCC(=O)Nc2ccc(N(C)C)cc2)nnc1-c1cccc(C)c1 | 5 | -1 | 64* | 0 | 0 | PrP UTR cherry=-6
CC[C@@H](C)[C@H](C(CC(=O)N1CCCC1[C@@H](OC)[C@H](C)C(=O)N[C@H](Cc1ccccc1)c1nccs1)OC)N(C)C(=O)[C@H](NC(=O)[C@@H](C(C)C)N(C)C)C(C)C (some centres not stated) | 23 | · | 56* | -1 | -1 | PrP UTR cherry=92*
COCC(=O)Nc1ccc2c(c1)C(=O)N(C)[C@@H]1CC[C@@H](CC(=O)NCC3CCCCC3)O[C@@H]1CO2 | · | -2 | · | · | ·
O=C(NCc1ccc(OC(F)(F)F)cc1)C1CC(c2ccccc2[N+](=O)[O-])=NO1 (configuration not stated) | -2 | 2 | -22 | 2 | -1
O=C(O)COc1ccccc1/C=C1\SC(=O)N(Cc2ccc(F)cc2)C1=O | -8 | 2 | -2 | 1 | -2
CN(C)c1ncnc2c1ccn2C1OC(CO)C(O)C1O (configuration not stated) | 14 | 0 | -2 | 1 | 0
CC(C)c1ccccc1NC(=S)N1CCN(S(=O)(=O)c2cccs2)CC1 | -7 | 0 | 87* | -1 | -3 | PrP UTR cherry=-7
C[C@]12CC[C@@H]3c4ccc(O)cc4CC[C@H]3[C@@H]1CC[C@@H]2O | 0 | 0 | -4 | -1 | -2
CCOC(=O)C1(CC)Oc2ccccc2C(c2ccc(OC)cc2)=C1C(=O)OC (configuration not stated) | 34 | 0 | 71* | 2 | 0 | PrP UTR cherry=-7
C[C@H](CO)N1C[C@H](C)[C@H](CN(C)Cc2cccc(C(F)(F)F)c2)Oc2ncc(-c3cc4ccccc4o3)cc2C1=O | · | 0 | · | · | ·
COC(=O)c1cc(NC(=O)c2nccnc2C(=O)O)cc(C(=O)OC)c1 | -3 | 0 | 60* | 0 | -1 | PrP UTR cherry=-29
Cc1ccccc1S(=O)(=O)NCC[C@@H]1CC[C@H](NC(=O)Nc2cccc(Cl)c2)[C@@H](CO)O1 | · | -1 | · | · | ·
O=C(/C=C/c1ccccc1)Nc1cccc(C(=O)O)c1 | 6 | · | 80* | -2 | -2 | PrP UTR cherry=82*
COc1ccccc1-c1nc2ccccc2c(=O)n1O | -3 | 0 | -13 | 0 | -1
C[C@@H]1CN([C@H](C)CO)C(=O)c2cc(NS(C)(=O)=O)ccc2O[C@@H](C)CCCCO[C@@H]1CN(C)CC1CCCCC1 | · | 0 | · | · | ·
N#CCCn1cc(C(=O)Nc2ccccc2Cl)c(-c2ccc(F)cc2)n1 | 2 | -1 | -10 | 47* | -3
CNC(=O)Oc1ccc(-c2cn3cc(C)ccc3n2)cc1 | -1 | · | 57* | -2 | -2 | PrP UTR cherry=54*
SMILES | Y pestis TopoI | Mtb BioA inh | PrP UTR inh | PfHsp40 yeast | FadD28 binding | others
COc1ccc(CN(C)C[C@@H]2Oc3ccc(NC(=O)Nc4ccc(OC)cc4)cc3C(=O)N([C@H](C)CO)C[C@@H]2C)cc1 | · | 2 | · | · | ·
O=C(Nc1nc2cc3c(cc2s1)OCCO3)c1ccco1 | -2 | -2 | 78* | 1 | -3 | PrP UTR cherry=81*
CNCC(=O)O | -4 | -1 | 92* | 2 | -2 | PrP UTR cherry=8
COc1ccc(S(=O)(=O)N(C)C[C@@H]2OCCCC[C@H](C)Oc3ccc(NC(=O)Nc4ccc5c(c4)OCO5)cc3C(=O)N([C@H](C)CO)C[C@H]2C)cc1 | · | -2 | · | · | ·
CC1(C(=O)O)CC12c1ccccc1-c1ccccc12 (configuration not stated) | 3 | · | 62* | 4 | -2 | PrP UTR cherry=-22
COc1cc(C2c3cc4c(cc3CC3COC(=O)N32)OCO4)cc(OC)c1OC (configuration not stated) | 4 | · | 58* | -1 | -3 | PrP UTR cherry=91*
Cc1cc(C)c2nc(NNC(=O)c3ccc(S(=O)(=O)N4CCc5ccccc5C4)cc3)sc2c1 | -9 | 0 | 17 | 0 | 0
CN1CCN(C(=O)C[C@@H]2C=C[C@H](NC(=O)Cc3ccccn3)[C@H](CO)O2)CC1 | · | 4 | · | · | ·
COc1ccc(NC(=S)NCCC(c2ccccc2)c2ccccc2)c(OC)c1 | 25 | -1 | 0 | 39* | -1
CC1=C(C(=O)Nc2ccccc2C(=O)N2CCN(c3ccccc3)CC2)SCCO1 | 4 | 0 | · | · | -4
CCOC(=O)C1=CN(Cc2cccc(I)c2)S(=O)(=O)N(C)C1C (configuration not stated) | 29 | 0 | 90* | 1 | -3 | PrP UTR cherry=-11
Cc1noc(C)c1S(=O)(=O)N(C)C[C@H]1OCCCC[C@@H](C)Oc2ccc(NC(=O)NC(C)C)cc2C(=O)N([C@@H](C)CO)C[C@H]1C | · | 6 | · | · | ·
CC(=O)O[C@H]1C(=O)[C@@]2(C)C([C@H](OC(=O)c3ccccc3)[C@]3(O)C[C@H](OC(=O)[C@H](O)[C@@H](NC(=O)c4ccccc4)c4ccccc4)C(C)=C1C3(C)C)[C@]1(OC(C)=O)CO[C@@H]1C[C@H]2O (some centres not stated) | 33 | 1 | 56* | 1 | -2 | PrP UTR cherry=68*
Cc1ccc(CNC(=O)CSc2ccc(-c3cccs3)nn2)cc1 | -9 | -3 | 1 | 0 | -1
CN(C)c1ccc2c(c1)C(=NO)c1ccccc1-2 | -20 | · | 68* | 7 | -1 | PrP UTR cherry=-73
Nc1nc(=O)n(C2CC(O)C(CO)O2)cc1Cl (configuration not stated) | · | 1 | · | · | -2
COc1ccc(O)c(C(=O)CC(=O)c2cccnc2)c1 | -4 | 28 | -83 | -1 | -1
COc1ccc2c(c1)C(C)=CC(C)(C)N2S(=O)(=O)c1ccc(NC(C)=O)cc1 | 30 | -1 | 73* | 1 | -4 | PrP UTR cherry=41
O=c1[nH]nc(Cc2ccc(-c3ccc(Cl)cc3)o2)c2ccccc12 | 68* | -2 | -3 | 0 | -1
CC(C)C#Cc1ccc2c(c1)O[C@H](CN(C)C(=O)C1CC1)[C@H](C)CN([C@H](C)CO)S2(=O)=O | · | 3 | · | · | ·
CN(C)c1nc(-c2ccccc2)nc(-c2ccc(Cl)cc2)c1C#N | 4 | 1 | -7 | 0 | -2
Cc1nc2c(-c3ccc(F)cc3)cnn2c(N)c1-c1ccccc1 | -20 | 1 | 68* | 5 | -3 | PrP UTR cherry=44
COc1ccc(C2=CC(=O)N(Nc3ccccc3)C2=O)cc1 | 13 | -1 | · | · | -1
O=c1oc2ccccc2cc1-c1cn2cccnc2n1 | -6 | 0 | -20 | -1 | -2
CC1=CC(C)CC(C)OC(=O)CC(c2ccc(O)cc2)NC(=O)C(Cc2c(Br)[nH]c3ccccc23)N(C)C(=O)C(C)NC(=O)C(C)C1 (configuration not stated) | 12 | · | 74* | 7 | 0 | PrP UTR cherry=95*
CC(C)(C)c1ccc(-c2cc(N)n[nH]2)cc1 | 0 | -2 | 64* | 0 | -2 | PrP UTR cherry=?
COCC(=O)Nc1ccc2c(c1)[C@@H]1C[C@H](CC(=O)N(C)C)O[C@@H](CO)[C@@H]1O2 | · | -1 | · | · | ·
CC(=O)O[C@@]12CO[C@@H]1C[C@H](O)[C@@]1(C)C(=O)[C@H](O)C3=C(C)[C@@H](OC(=O)[C@H](O)[C@@H](NC(=O)c4ccccc4)c4ccccc4)C[C@@](O)([C@@H](OC(=O)c4ccccc4)C12)C3(C)C (some centres not stated) | 25 | 1 | 1 | 0 | -3
